Measured values taken from the supplement of paper PMC11732987, “Enantioselective OTUD7B fragment discovery through chemoproteomics screening and high-throughput optimisation” (Communications Chemistry, 2025).

Tests used:
Test in all cases: log2 ratio of Biotin-Ahx-Ub-VS probe labelling (fragment/DMSO); higher = less target engagement (more negative = stronger competition), active = hit call of the paper (q ≤ 0.05, log2 ratio ≤ -1)
Details in all cases: compound concentration: 200 uM; treatment time: 3 h
USP19 = molecular target: T1, USP19 (UniProt O94966)
T1 sequence (whole entry): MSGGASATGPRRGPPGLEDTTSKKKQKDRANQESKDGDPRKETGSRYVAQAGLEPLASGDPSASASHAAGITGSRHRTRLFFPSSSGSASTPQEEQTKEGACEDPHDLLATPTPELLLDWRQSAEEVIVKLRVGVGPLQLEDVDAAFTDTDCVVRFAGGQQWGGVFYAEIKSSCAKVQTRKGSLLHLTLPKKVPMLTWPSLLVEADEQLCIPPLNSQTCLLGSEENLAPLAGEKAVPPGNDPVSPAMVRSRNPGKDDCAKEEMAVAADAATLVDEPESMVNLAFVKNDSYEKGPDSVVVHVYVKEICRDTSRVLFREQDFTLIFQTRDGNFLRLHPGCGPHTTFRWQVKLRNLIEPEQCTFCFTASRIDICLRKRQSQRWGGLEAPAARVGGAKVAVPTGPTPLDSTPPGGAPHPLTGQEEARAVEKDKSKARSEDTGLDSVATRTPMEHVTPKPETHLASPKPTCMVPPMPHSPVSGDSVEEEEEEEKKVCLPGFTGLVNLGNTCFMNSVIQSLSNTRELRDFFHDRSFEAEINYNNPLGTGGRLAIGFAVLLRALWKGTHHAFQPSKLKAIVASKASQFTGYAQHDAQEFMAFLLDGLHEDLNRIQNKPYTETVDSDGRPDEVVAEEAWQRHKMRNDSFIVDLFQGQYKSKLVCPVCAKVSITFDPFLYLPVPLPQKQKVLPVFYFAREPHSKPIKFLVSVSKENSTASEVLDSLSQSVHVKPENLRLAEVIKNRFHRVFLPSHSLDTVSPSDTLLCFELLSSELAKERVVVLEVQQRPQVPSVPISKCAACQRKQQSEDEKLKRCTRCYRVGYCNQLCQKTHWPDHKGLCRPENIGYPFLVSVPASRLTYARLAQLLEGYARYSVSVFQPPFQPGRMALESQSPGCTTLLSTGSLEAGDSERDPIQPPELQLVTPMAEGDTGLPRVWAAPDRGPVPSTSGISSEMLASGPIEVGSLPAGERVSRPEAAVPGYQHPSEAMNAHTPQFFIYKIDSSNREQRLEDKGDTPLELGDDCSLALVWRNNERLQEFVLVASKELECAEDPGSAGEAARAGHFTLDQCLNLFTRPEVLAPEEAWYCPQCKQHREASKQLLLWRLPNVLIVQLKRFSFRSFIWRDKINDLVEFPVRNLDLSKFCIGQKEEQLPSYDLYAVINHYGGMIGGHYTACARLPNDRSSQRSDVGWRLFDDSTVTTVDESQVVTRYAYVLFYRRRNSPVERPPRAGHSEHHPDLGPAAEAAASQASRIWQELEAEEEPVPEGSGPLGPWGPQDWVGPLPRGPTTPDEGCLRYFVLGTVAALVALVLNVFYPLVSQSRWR
How it was run: (§1)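 HEK293T lysate (495 µg per sample, in Tris/CHAPS/IGEPAL buffer with protease inhibitors) was exposed in triplicate for 3 h to fragment at 200 µM or to vehicle, then to Biotin-Ahx-Ub-VS at 0.5 µM final for 1 h. Labelled DUBs were enriched on NeutrAvidin, digested with LysC and trypsin, and analysed by diaPASEF LC-MS/MS. Spectronaut label-free quantities were normalised to the global median, and values are average log2 ratios of fragment over vehicle from an unpaired t-test. Only proteins with ≥2 unique peptides were used.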

USP22 = molecular target: T2, USP22 (UniProt Q9UPT9)
T2 sequence (whole entry): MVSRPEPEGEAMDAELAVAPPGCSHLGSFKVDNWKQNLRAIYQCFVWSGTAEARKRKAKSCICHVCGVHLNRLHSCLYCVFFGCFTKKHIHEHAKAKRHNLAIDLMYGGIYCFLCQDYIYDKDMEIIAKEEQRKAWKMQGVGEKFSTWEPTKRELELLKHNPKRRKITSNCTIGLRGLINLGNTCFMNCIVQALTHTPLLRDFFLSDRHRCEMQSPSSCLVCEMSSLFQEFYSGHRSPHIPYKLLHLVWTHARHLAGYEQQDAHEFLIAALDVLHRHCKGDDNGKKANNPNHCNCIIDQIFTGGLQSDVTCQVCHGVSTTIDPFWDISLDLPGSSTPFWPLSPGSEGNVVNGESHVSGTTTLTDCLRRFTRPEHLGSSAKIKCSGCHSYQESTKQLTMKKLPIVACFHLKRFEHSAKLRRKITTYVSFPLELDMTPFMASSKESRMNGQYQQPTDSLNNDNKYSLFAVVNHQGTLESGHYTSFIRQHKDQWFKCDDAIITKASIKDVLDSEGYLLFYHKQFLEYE
How it was run: as §1

USP24 = USP24 (UniProt Q9UPU5)
USP24, sequence (Q9UPU5 whole entry): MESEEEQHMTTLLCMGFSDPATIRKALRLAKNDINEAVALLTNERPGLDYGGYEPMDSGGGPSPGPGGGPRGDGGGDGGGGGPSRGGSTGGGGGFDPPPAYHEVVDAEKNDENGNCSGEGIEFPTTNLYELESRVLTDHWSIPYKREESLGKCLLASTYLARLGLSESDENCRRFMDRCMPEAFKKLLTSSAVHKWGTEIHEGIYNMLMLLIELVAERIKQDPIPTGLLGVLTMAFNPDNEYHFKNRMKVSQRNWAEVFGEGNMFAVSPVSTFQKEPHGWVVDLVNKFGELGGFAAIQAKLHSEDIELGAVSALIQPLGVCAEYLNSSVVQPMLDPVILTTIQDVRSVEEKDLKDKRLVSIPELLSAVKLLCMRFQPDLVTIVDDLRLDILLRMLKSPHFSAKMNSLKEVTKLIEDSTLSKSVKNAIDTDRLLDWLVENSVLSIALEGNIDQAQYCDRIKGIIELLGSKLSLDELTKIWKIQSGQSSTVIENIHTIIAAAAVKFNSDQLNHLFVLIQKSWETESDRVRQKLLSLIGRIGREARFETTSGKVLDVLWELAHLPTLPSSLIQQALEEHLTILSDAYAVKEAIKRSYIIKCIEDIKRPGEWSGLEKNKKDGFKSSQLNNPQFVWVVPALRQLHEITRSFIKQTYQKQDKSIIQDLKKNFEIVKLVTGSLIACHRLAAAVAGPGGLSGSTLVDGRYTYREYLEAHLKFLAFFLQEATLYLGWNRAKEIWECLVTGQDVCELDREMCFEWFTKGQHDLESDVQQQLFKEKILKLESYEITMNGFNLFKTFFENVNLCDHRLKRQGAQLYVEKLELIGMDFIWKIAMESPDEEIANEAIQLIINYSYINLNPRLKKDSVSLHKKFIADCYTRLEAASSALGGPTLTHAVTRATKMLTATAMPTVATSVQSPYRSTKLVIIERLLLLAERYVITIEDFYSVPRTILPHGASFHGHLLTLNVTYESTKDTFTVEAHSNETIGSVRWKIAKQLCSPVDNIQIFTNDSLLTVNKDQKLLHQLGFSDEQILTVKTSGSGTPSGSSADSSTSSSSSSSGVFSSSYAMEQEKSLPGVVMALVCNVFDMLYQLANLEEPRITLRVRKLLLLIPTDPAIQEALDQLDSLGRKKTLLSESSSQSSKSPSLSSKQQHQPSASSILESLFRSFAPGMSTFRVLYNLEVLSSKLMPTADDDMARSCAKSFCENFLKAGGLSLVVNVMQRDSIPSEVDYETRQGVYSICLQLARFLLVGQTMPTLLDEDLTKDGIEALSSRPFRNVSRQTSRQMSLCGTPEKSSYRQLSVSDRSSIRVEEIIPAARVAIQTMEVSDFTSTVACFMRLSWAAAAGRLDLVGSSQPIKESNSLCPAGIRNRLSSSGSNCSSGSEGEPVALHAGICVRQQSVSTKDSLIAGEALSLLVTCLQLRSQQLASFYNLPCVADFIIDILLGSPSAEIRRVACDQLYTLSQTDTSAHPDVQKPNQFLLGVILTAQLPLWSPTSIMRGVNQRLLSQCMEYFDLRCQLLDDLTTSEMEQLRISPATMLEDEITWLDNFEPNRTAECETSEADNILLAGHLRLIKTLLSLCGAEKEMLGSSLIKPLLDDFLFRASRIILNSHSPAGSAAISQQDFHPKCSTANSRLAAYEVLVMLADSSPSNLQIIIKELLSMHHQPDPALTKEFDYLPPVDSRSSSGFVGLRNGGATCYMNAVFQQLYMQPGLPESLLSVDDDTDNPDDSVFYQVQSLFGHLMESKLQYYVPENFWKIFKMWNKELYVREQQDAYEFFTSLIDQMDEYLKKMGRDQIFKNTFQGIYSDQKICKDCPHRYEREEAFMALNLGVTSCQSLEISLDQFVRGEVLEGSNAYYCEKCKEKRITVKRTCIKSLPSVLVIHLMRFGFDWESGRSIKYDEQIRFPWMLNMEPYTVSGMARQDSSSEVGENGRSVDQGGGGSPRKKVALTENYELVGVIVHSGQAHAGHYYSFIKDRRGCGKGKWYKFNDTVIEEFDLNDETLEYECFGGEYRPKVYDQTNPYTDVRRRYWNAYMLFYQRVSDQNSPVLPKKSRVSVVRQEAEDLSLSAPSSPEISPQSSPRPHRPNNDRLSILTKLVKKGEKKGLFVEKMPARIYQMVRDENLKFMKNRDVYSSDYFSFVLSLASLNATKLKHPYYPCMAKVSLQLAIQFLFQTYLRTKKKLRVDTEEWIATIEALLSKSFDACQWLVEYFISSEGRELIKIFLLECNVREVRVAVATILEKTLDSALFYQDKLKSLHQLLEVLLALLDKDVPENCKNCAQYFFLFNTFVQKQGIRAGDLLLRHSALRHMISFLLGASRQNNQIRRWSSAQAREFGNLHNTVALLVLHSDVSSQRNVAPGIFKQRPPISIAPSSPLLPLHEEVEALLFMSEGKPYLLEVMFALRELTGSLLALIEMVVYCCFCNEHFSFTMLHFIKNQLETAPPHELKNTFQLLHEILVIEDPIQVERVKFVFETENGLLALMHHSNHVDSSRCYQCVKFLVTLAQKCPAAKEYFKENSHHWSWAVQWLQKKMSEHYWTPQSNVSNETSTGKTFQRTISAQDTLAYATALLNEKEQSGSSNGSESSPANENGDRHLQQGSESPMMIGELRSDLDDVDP
How it was run: as §1

USP25 = molecular target: T3, USP25 (UniProt Q9UHP3)
T3 sequence (whole entry): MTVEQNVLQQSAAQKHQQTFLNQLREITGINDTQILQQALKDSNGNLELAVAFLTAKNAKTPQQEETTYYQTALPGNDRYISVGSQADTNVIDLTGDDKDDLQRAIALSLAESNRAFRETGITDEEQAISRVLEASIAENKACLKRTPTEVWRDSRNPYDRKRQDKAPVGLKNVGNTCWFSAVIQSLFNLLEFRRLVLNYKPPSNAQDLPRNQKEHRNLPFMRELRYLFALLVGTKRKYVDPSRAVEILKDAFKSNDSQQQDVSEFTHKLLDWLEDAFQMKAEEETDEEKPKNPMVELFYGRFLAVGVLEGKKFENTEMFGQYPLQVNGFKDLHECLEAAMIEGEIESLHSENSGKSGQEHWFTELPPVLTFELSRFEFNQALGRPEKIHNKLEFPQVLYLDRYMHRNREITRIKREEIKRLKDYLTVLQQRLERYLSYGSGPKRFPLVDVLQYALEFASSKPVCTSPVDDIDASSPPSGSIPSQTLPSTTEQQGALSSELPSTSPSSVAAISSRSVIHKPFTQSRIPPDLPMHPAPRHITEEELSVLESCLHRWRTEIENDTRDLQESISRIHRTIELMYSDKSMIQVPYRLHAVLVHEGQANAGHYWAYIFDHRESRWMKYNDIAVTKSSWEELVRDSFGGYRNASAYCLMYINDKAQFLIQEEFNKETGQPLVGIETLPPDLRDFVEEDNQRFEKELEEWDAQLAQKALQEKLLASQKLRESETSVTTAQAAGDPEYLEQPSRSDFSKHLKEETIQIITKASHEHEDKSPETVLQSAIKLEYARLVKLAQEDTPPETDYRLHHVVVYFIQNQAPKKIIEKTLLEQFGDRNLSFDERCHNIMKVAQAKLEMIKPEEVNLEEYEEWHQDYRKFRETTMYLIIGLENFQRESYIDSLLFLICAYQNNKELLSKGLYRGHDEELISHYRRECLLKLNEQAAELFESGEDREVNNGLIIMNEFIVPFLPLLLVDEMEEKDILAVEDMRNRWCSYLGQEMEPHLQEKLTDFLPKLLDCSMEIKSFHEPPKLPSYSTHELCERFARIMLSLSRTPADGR
How it was run: as §1

USP28 = molecular target: T4, USP28 (UniProt Q96RU2)
T4 sequence (whole entry): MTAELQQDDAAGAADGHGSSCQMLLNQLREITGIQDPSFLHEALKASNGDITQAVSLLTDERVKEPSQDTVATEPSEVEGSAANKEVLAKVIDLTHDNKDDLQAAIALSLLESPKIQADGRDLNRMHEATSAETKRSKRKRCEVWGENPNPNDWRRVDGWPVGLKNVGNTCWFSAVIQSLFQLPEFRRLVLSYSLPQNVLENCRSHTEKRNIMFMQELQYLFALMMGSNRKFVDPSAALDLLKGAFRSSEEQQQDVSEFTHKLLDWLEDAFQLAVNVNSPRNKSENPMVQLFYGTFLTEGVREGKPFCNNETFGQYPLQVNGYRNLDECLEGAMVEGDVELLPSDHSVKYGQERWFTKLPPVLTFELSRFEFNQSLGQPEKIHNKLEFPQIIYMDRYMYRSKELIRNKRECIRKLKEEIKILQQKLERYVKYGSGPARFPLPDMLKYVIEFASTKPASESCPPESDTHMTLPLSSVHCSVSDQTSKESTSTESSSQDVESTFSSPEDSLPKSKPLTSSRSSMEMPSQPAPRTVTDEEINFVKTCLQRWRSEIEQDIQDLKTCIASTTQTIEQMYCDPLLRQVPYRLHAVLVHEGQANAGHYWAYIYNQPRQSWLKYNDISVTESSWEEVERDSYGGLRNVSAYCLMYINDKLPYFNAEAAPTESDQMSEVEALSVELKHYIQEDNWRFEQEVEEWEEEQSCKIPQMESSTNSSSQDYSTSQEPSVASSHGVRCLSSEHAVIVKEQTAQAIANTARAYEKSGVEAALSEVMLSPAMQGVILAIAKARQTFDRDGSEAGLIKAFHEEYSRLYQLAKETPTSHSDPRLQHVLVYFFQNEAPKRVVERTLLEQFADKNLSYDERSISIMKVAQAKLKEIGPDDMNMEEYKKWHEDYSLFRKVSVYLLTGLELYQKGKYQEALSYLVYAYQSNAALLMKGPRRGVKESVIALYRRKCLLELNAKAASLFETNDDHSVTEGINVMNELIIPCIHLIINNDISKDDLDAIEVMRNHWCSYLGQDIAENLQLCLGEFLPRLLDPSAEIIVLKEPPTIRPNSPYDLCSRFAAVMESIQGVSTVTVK
How it was run: as §1

Measured: log2 ratio of Biotin-Ahx-Ub-VS probe labelling

O=C(CCl)N1CCOC2(CCC2)C1
inactive: USP19 0.0251 | USP22 0.184 | USP24 -0.0132 | USP25 -0.216 | USP28 -0.0963
